Reference: PubChem BioAssay AID624354 (Sanford-Burnham Center for Chemical Genomics, 2012)
Hit rate of the full screen: of about 360,000 compounds, about 3,800 (1.1%) were called active. This is one part of a sample in which actives are shown more often than they occur.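 The calls were made as follows: active = compounds causing at least 50% loss of cell viability in the single-dose screen, relative to plate controls; inactive = the rest.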

Experiment: viability loss with TRAIL in NB7+C8 cells, primary screen, TRAIL sensitizer project, cell-based, ATPlite luminescence (AID 624354)
Conditions: at 10 µM, stronger effect = higher value

Row | SMILES | inhibition (viability loss, TRAIL sensitization)
1 | O=C1NC[C@H](Cc2ccc(O)cc2)N(C[C@@H]2CCCN2C[C@H](Cc2ccccc2)N2C[C@H](Cc3ccccc3)N(CC3CCCCC3)C(=O)C2=O)C1=O | -7.58% (inactive)
2 | Cc1oc2c(c1C(=O)N1CCOCC1)C(=O)c1ccccc1C2=O | 88.8% (active)
3 | CC1(C)CC(=O)C=C(NC2CC(C)(C)NC(C)(C)C2)C1 | -7.42% (inactive)
4 | Cn1nc(C(C)(C)C)c(NC(=O)c2sccc2Cl)c1C(C)(C)C | 15.6% (inactive)
5 | CCOc1cc(N2CCOCC2)c(OCC)cc1NC(=O)COc1cccc2cccnc12 | 53.6% (active)
6 | Cc1cccc(CC2(O)C(=O)Nc3ccccc32)n1 (stereo unspecified) | -8.54% (inactive)
7 | N#Cc1c(-c2cccs2)nc(SCC(=O)c2ccc(Br)cc2)[nH]c1=O | -12.9% (inactive)
8 | CCOC(=O)N1CCN(C(=O)C2CCN(S(C)(=O)=O)CC2)CC1 | 9.65% (inactive)
9 | COc1ccc(C(CCN(Cc2ccc(OC)c(OC)c2)C(=O)CCl)c2ccccc2)cc1 (stereo unspecified) | 97.3% (active)
10 | Cc1[nH]n(-c2ccccc2)c(=O)c1/C=N/NC(=O)c1ccoc1C | 53.8% (active)
11 | CC(=O)c1cccc(-c2cnc3c(NC=O)cc(-c4ccc(N(C)C)cc4)cn23)c1 | 17.5% (inactive)
12 | OC(CNCc1ccc(Cl)c(Cl)c1)c1ccccc1 (stereo unspecified) | 1.28% (inactive)
13 | CC(C)(C)Oc1ccccc1Nc1nc(NCCO)nc(N2CCCC2)n1 | -17.8% (inactive)
14 | Cc1ccc(S(=O)(=O)NCc2cn3ccsc3n2)c(C)c1 | -5.68% (inactive)
15 | CCOC(=O)C(NS(=O)(=O)c1ccc(C)cc1)(C(F)(F)F)P(=O)(OCC(C)C)OCC(C)C (stereo unspecified) | 27.5% (inactive)
16 | CCN(CC(=O)Nc1ccc(C)c(S(=O)(=O)N(C)C)c1)Cc1ccccc1 | 9.33% (inactive)
17 | O=C(CSc1ncnc2c1nnn2Cc1ccc(F)cc1)NC1CCCC1 | -9.39% (inactive)
18 | CN(C)C1=NC[C@H](Cc2ccccc2)N1CCc1ccc(F)cc1 | 6.59% (inactive)
19 | CCOC(=O)C(=Cc1ccccc1)C(=O)c1ccccc1 | 18.2% (inactive)
20 | COc1ccc(CN2C(=O)CN=C2Nc2ccc(C)cc2C)cc1 | -15.6% (inactive)
21 | Cc1ccc(-c2cc(C(=O)N/N=C/C=C/c3ccco3)c3ccccc3n2)cc1C | 61.5% (active)
22 | CCN(CC)CCNC(=O)C1c2ccccc2C(=O)N(C)C1c1cn(C)c2ccccc12 (stereo unspecified) | 14.1% (inactive)
23 | CCOC(=O)c1c(C)oc(C)c(C(=O)OCC)c1=O | -19.5% (inactive)

Row | SMILES | inhibition (viability loss, TRAIL sensitization)
24 | COc1ccc(-c2cn3ccsc3n2)cc1 | 54.1% (active)
25 | O=C(O)CC(SCC(=O)Nc1ccc(Br)cc1)C(=O)O (stereo unspecified) | -3.72% (inactive)
26 | COc1ccc(N2CC(C(=O)N[C@@H](C)C(=O)N3CCCCC3)CC2=O)cc1 (stereo partly specified) | 5.67% (inactive)
27 | CC1COc2ccccc2N1C(=O)c1ccc(F)cc1 (stereo unspecified) | -8.83% (inactive)
28 | CCOc1cccc(/C=C/c2ccc3ccccc3n2)c1OC(C)=O | 47.3% (inactive)
29 | COc1ccc(CC(N)c2csc(NC(=O)Cc3ccccc3)n2)cc1 (stereo unspecified) | -6.08% (inactive)
30 | COc1ccc(C2CC(c3ccccc3)=NN2C(=O)CSc2nccc(=O)[nH]2)cc1 (stereo unspecified) | 25.2% (inactive)
31 | CC(=O)Nc1ccc(C(=O)/C=C/c2ccc[nH]2)cc1 | 1.89% (inactive)
32 | O=C(NC1CCCCC1)C(c1cc2ccccc2o1)n1c(=O)c(-c2ccco2)nc2ccccc21 (stereo unspecified) | 1.96% (inactive)
33 | CCOc1ccc2nc(N3CCCN(C(=O)Nc4ccccc4C)CC3)c(C#N)cc2c1 | 4.35% (inactive)
34 | Cc1ccc(Cc2c(-c3ccccc3)nc3ccc(Cl)cn23)cc1 | 8.97% (inactive)
35 | O=C1/C(=C\c2ccc([N+](=O)[O-])cc2)CS(=O)(=O)C/C1=C/c1ccc([N+](=O)[O-])cc1 | 91.8% (active)
36 | COC(=O)N(NC(=O)C(O)(C(C)C)C(C)C)c1ccccc1 | 21.8% (inactive)
37 | Cc1ccnc(NC(=O)CNC(=O)c2ccccc2)c1 | -13.7% (inactive)
38 | CCCCOC(=O)CNc1nnc(SCC(=O)OCC)[nH]c1=O | 6.83% (inactive)
39 | CCn1cc(CNC(=O)c2cc([N+](=O)[O-])c(C)c([N+](=O)[O-])c2)cn1 | 24.5% (inactive)
40 | COc1cccc(-c2ccc(SCC(=O)N3CCN(c4ccccc4)CC3)nn2)c1 | 6.26% (inactive)
41 | OCCCNC(c1ccccc1)c1ccc(O)cc1 (stereo unspecified) | 20.3% (inactive)
42 | O=C(/C=C/c1ccc2c(c1)OCCO2)c1ccc(O)cc1 | 58.1% (active)
43 | CN(C)CCCn1c(N)c(C#N)c2nc(C#N)c(C#N)nc21 | -10.7% (inactive)
44 | CCOc1ccc(N(CC(=O)NC2CCCCCC2)S(=O)(=O)c2c(C)[nH]c(=O)[nH]c2=O)cc1 | 11.6% (inactive)
45 | CCOc1ccc(NC(=O)C2CCCN(C(=O)Nc3ccccc3)C2)cc1 (stereo unspecified) | -15.9% (inactive)
46 | CCOc1ccc(/C=C(/NC(=O)c2ccccc2)C(=O)NCCC(=O)O)cc1 | -4.31% (inactive)

Row | SMILES | inhibition (viability loss, TRAIL sensitization)
47 | O=C(Cc1ccccc1)N1CCN(S(=O)(=O)c2ccc([N+](=O)[O-])cc2)CC1 | -7.16% (inactive)
48 | COc1ccc(CN2C[C@H]3CON(C)[C@H]3C[C@H]2c2ccc(-c3cccc(F)c3)cc2)cc1 | 17% (inactive)
49 | COc1ccc2nc(Nc3nc(-c4cc5ccccc5oc4=O)cs3)sc2c1 | 69.2% (active)
50 | Cc1cc(C)n2nc(C(=O)OC(C)C(=O)c3cc(C)c(C)cc3C)nc2n1 (stereo unspecified) | -12.9% (inactive)
51 | O=C(CN1CCN(C/C=C/c2ccccc2)CC1)Nc1ccc(F)cc1F | 8.21% (inactive)
52 | C#CCNc1ccc(C(=O)OCC)cc1 | 3.56% (inactive)
53 | CC1CC(C)CN(CC(=O)N2c3ccccc3CCc3ccccc32)C1 (stereo unspecified) | -22.2% (inactive)
54 | Cn1c(=O)[nH]c(=O)c2c1[nH]c(=S)n2Cc1ccccc1 | 7.43% (inactive)
55 | COc1cc(OC)cc(-c2nc(=S)n3ccsc3n2)c1 | -7% (inactive)
56 | CC(=O)c1nnn(-c2ccc(Cl)cc2C#N)c1C | 2.75% (inactive)
57 | CCn1c(NC(=O)c2nn(C)cc2Br)nc2ccccc21 | 16.9% (inactive)
58 | CCCNc1c(N)c(=O)c1=O | -1.54% (inactive)
59 | Cc1ccc2sc(NNC(=O)c3ccc4c(c3)OCCO4)nc2c1C | -37.1% (inactive)
60 | CN1OC[C@@H]2CN(C(=O)c3ccc(-c4ccccc4)cc3)[C@H](c3ccc(-c4cccc(F)c4)cc3)C[C@@H]21 | -16.6% (inactive)
61 | CCCCN1Cc2c(nc3cc(-c4ccccc4)[nH]n3c2=O)C1=O | -2.49% (inactive)
62 | COc1ccc(-c2cc3ccc(OCc4nn[nH]n4)cc3oc2=O)cc1 | 56.7% (active)
63 | COc1ccccc1NC1=NC(c2ccc(Cl)cc2)N=C(N)N1 (stereo unspecified) | -3.71% (inactive)
64 | S=c1[nH]nc(/C=C/c2ccccc2)o1 | 0.666% (inactive)
65 | O=[N+]([O-])c1ccc2oc(-c3cccc(O)c3)nc2c1 | 24.5% (inactive)
66 | O=C1OCCN1C(=O)[C@H]1[C@H](c2ccc(Cl)cc2)C(c2cccc(Cl)c2)=NN1c1ccc(Br)cc1 | -0.36% (inactive)
67 | O=[N+]([O-])c1ccc(C=Nc2ccc(Cl)cc2Cl)s1 | 53.8% (active)
68 | COc1cccc(CNC(=O)C2CCCN(S(=O)(=O)N3CC(C)CC(C)C3)C2)c1 (stereo unspecified) | -1.49% (inactive)
69 | CN(C)CCNC(=O)c1ccc(Cl)c2cc3ccccc3nc12 | 56% (active)

Row | SMILES | inhibition (viability loss, TRAIL sensitization)
70 | Cc1ccc2cccc(OCCCOc3ccccc3CO)c2n1 | -4.7% (inactive)
71 | CN(C(=O)CN1C(=O)/C(=C/c2ccc(Cl)cc2)SC1=S)C1CCS(=O)(=O)C1 (stereo unspecified) | 10.1% (inactive)
72 | COc1cc(NC(=O)c2ccccc2)c(OC)cc1NC(=O)Cc1ccccc1 | -3.72% (inactive)
73 | COc1ccc(NC(=O)c2cc(=O)[nH]c3ccccc23)cc1S(=O)(=O)N1CCOCC1 | -0.328% (inactive)
74 | Cc1sc2ncn(CC(=O)NCCCC(=O)N3CCN(c4ccccc4F)CC3)c(=O)c2c1C | 19.6% (inactive)
75 | O=c1oc(-c2ccccc2NS(=O)(=O)c2ccc(Cl)cc2)nc2ccccc12 | 6.47% (inactive)
76 | CSc1cc(C)[nH]c(=O)n1 | -4.86% (inactive)
77 | O=C(NC1CCCCC1)c1ccc(CNc2c(N3CCOCC3)c(=O)c2=O)cc1 | -0.739% (inactive)
78 | Cc1c(O)c(C)c2c(c1O)C(=O)C[C@@H](c1ccccc1)O2 | 18.2% (inactive)
79 | CCOC(=O)N1CCN(C(=O)COC(=O)c2cccc(S(C)(=O)=O)c2)CC1 | -12.4% (inactive)
80 | Cc1ccsc1C(=O)OCC(=O)c1cc(C)n(CC2CCCO2)c1C (stereo unspecified) | 75.4% (active)
81 | CN(c1ccc2nc3ccccc3c(=O)n2n1)C1CCCCC1 | 91.9% (active)
82 | Cc1ccc(C)c(NC(=O)CSc2nc3c(oc4ccccc43)c(=O)n2-c2ccccc2)c1 | -5.26% (inactive)
83 | O=C(NCCCN1CCCCC1)C1CC(=O)N(CCc2ccccc2)C1 (stereo unspecified) | 1% (inactive)
84 | Cc1cccc(-n2ncc(Cl)c(Cl)c2=O)c1 | 95.2% (active)
85 | NC(c1csc(NC(=O)Nc2cccc(C(F)(F)F)c2)n1)C1CCCCC1 (stereo unspecified) | 88.8% (active)
86 | CN1CCC(CN)(N2CCN(c3ccccc3)CC2)CC1 | 6.93% (inactive)
87 | CCOC(=O)c1c(NC(=O)c2ccc(S(=O)(=O)N(C)CC3CCCO3)cc2)sc2c1CC(C)(C)NC2(C)C (stereo unspecified) | 26.5% (inactive)
88 | CC(O)c1nc2c(c(=O)n(C)c(=O)n2C)n1C (stereo unspecified) | -4.64% (inactive)
89 | O=C(Nc1ccc(NC(=O)c2cccs2)cn1)c1ccco1 | 63% (active)
90 | CCOc1ccc(C(C)=O)cc1CSc1nnc(-c2ccncc2)n1CCOC | -21.1% (inactive)
91 | CCOc1ccc(NC(=O)CCCCCN2C(=O)[C@@H]3Cc4ccccc4CN3C2=O)cc1 | 9.4% (inactive)
